PubChem BioAssay (EPA / NIEHS)
Inconclusive results are not listed. The source made the active and inactive calls. How the source made its calls: active means hit-call score of the fitted dose curve at least 0.9, where 1 is the maximum; inconclusive means response in the unintended direction; inactive means score below 0.9.

biological target: human RAR-related Orphan Receptor gamma (RORg), RORC (gene 6097) (UniProt P51449); experiment: ATG_RORg_TRANS: Attagene TRANS-FACTORIAL HepG2 Assay for human RAR-related Orphan Receptor gamma (RORg) (AID 2283011)
Sequence (P51449 whole entry, looked up, the tested form may be a part): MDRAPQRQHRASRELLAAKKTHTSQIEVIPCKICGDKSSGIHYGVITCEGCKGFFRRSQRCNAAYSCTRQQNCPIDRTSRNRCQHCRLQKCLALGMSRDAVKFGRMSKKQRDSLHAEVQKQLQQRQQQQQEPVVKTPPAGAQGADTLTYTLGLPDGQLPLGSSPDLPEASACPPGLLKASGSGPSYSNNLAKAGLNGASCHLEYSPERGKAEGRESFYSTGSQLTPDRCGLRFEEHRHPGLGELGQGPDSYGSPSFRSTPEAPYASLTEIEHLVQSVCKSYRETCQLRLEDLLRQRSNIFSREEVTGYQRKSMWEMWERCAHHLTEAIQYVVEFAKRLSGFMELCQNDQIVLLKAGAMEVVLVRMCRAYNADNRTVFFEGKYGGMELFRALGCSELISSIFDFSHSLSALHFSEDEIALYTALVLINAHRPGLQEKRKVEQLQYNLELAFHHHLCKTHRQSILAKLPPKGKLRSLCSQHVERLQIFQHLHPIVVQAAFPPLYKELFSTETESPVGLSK
In short: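 Readout: reporter transcript induction (RT-PCR, fluorescent primer extension, capillary electrophoresis) after 24 h compound exposure of transiently transfected HepG2 cells carrying a RORg-Gal4 chimera and GAL4-UAS reporters; DMSO served as baseline, with increasing signal fitted.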

Row | SMILES | outcome
1 | c1coc(CNc2ncnc3nc[nH]c23)c1 | inactive
2 | CC(=O)CCc1ccc(O)cc1 | inactive
3 | CC(=O)C1C(=O)C=C(C)OC1=O (stereo not given) | inactive
4 | CCNC(=S)NCC | inactive
5 | [O-]/[N+](=N\O)c1ccccc1 | inactive
6 | c1ccc2c(c1)-c1ccc3ccc4cccc5cc-2c1c3c45 | inactive
7 | CC(=O)Oc1c(C)c(C)c2c(c1C)CC[C@@](C)(CCC[C@H](C)CCC[C@H](C)CCCC(C)C)O2 | inactive
8 | NC(=O)c1cccnc1 | inactive
9 | CCc1cccc(O)c1 | inactive
10 | NC(=O)c1c(Cl)cccc1Cl | inactive
11 | Cc1ccc(C(C)(C)O)cc1 | inactive
12 | Cc1cc(N)n(-c2ccccc2)n1 | inactive
13 | Nc1cc([N+](=O)[O-])ccc1C(=O)O | inactive
14 | COC(=O)c1cccc(C(=O)OC)c1 | inactive
15 | CC=CC(=O)C1=C(C)C=CCC1(C)C | inactive
16 | CCCC1CCOC(C)S1 (stereo not given) | inactive
17 | O=C1OC2(c3ccc(O)cc3Oc3cc(O)ccc32)c2ccccc21 | inactive
18 | C=CC(C)CCCC(C)(C)O (stereo not given) | inactive

Row | SMILES | outcome
19 | CC(C)N(c1ccccc1)C(C)C | inactive
20 | C1=COCCC1 | inactive
21 | CC(=O)CC(=O)N(C)C | inactive
22 | Cc1ccccc1S | inactive
23 | CC(CO)c1ccccc1 (stereo not given) | inactive
24 | CCOC(=O)CC(C)C | inactive
25 | Nc1ccn([C@H]2CC[C@@H](CO)O2)c(=O)n1 | inactive
26 | CC(C)=CCCC(C)=CC(=O)O | inactive
27 | O=C1OCc2ccccc21 | inactive
28 | CC(C)(C)c1ccc(S)cc1 | inactive
29 | CC(C)(O)CCc1ccccc1 | inactive
30 | CN(C)CCC=C1c2ccccc2CCc2ccccc21 | inactive
31 | NCCN1CCNCC1 | inactive
32 | CCCCCCCCCCCCOC(C)=O | inactive
33 | CCO[Si](CCC#N)(OCC)OCC | inactive
34 | OCCN1CCOCC1 | inactive
35 | c1ccc2scnc2c1 | inactive

biological target: Retinoic acid receptor RXR-alpha (Homo sapiens) (UniProt P19793); experiment: ATG_RXRa_TRANS: Attagene TRANS-FACTORIAL HepG2 Assay for human Retinoid X Receptor alpha (RXRa) (AID 2283012)
Sequence (P19793 whole entry, looked up, the tested form may be a part): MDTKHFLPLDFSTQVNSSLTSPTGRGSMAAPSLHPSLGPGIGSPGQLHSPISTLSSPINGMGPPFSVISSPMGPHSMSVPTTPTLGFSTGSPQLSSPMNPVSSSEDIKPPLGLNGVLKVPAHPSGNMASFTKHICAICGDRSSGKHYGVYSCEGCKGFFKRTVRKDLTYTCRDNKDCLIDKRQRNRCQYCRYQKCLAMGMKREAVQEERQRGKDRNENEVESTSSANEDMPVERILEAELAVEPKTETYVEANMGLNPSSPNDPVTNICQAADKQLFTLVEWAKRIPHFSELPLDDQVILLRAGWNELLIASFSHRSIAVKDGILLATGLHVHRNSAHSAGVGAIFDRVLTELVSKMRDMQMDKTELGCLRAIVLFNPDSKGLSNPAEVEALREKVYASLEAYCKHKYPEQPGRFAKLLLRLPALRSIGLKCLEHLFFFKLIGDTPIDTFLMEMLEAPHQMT
In short: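 Cells (HepG2) carried transiently transfected GAL4-responsive reporter units. Following a 24 h chemical incubation, reporter mRNA induction was read via RT-PCR fragment analysis; DMSO served as negative control and baseline.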

Row | SMILES | outcome
36 | c1coc(CNc2ncnc3nc[nH]c23)c1 | inactive
37 | CC(=O)C1C(=O)C=C(C)OC1=O (stereo not given) | inactive
38 | NC(=O)c1cccnc1 | inactive
39 | CCc1cccc(O)c1 | inactive
40 | NC(=O)c1c(Cl)cccc1Cl | inactive
41 | Cc1ccc(C(C)(C)O)cc1 | inactive
42 | Nc1cc([N+](=O)[O-])ccc1C(=O)O | inactive
43 | CCCC1CCOC(C)S1 (stereo not given) | inactive
44 | O=C1OC2(c3ccc(O)cc3Oc3cc(O)ccc32)c2ccccc21 | inactive
45 | C=CC(C)CCCC(C)(C)O (stereo not given) | inactive
46 | CC(=O)CC(=O)N(C)C | inactive
47 | CCOC(=O)CC(C)C | inactive
48 | Nc1ccn([C@H]2CC[C@@H](CO)O2)c(=O)n1 | inactive
49 | O=C1OCc2ccccc21 | inactive
50 | CN(C)CCC=C1c2ccccc2CCc2ccccc21 | inactive
